Measured values published in PubChem BioAssay (NCI).
The panel holds about 83,000 compounds, 20% with a hit somewhere; the sample as a whole holds those more often.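 Cell lines were cultured in 96-well plates, exposed to a single compound concentration, and assessed for percent growth 48 hours later.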 A number with no mark means an inactive call. Calls of active or inactive are those of the source. Rule for the calls: active = growth percent below 10; inactive = the rest.

Experiments:
Assay in all cases: NCI-60 one-dose screen, 48 h (100 = growth as untreated, 0 = no growth, -100 = all killed)
NCI-H23 lung = conditions: 10 µM unless noted
NCI-H226 lung = conditions: 10 µM unless noted
NCI-H322M lung = conditions: 10 µM unless noted
HOP-62 NSCLC = conditions: 10 µM unless noted
NCI-H460 lung = conditions: 10 µM unless noted
786-0 renal = conditions: 10 µM unless noted
MDA-MB-231 breast = conditions: 10 µM unless noted
SF-268 CNS = conditions: 10 µM unless noted
SF-539 CNS = conditions: 10 µM unless noted
HCT-15 colon = conditions: 10 µM
U251 CNS = conditions: 10 µM unless noted
PC-3 prostate = conditions: 10 µM unless noted
SK-MEL-28 melanoma = conditions: 10 µM unless noted
SN12C renal = conditions: 10 µM unless noted
HS 578T breast = conditions: 10 µM unless noted
NCI/ADR-RES ovarian = conditions: 10 µM unless noted
SW-620 colon = conditions: 10 µM unless noted
MCF7 breast = conditions: 10 µM unless noted
HCT-116 colon = conditions: 10 µM unless noted
KM12 colon = conditions: 10 µM unless noted

With `CCC(C)[C@H]1O[C@]2(C=C[C@@H]1C)C[C@@H]1C[C@@H](C/C=C(\C)[C@@H](OC3C[C@H](OC)C(O[C@H]4C[C@H](OC)[C@@H](O)[C@H](C)O4)[C@H](C)O3)[C@@H](C)/C=C/C=C3\CO[C@@H]4[C@H](O)C(C)=C[C@@H](C(=O)O1)[C@]34O)O2` (some centres undefined) the growth (NCI-H23 lung) was 5.82% (active), the growth (NCI-H226 lung) was -15.6% (active) and the growth (NCI-H322M lung) was 25.7%. For the same molecule, the growth (HOP-62 NSCLC) was -6% (active), the growth (NCI-H460 lung) was -34.5% (active) and the growth (786-0 renal) was 0.269% (active). The growth (MDA-MB-231 breast) was -58.2% (active), the growth (SF-268 CNS) was 1.66% (active) and the growth (SF-539 CNS) was -71.6% (active). For the same molecule, the growth (HCT-15 colon) was -20.2% (active), the growth (U251 CNS) was -16% (active) and the growth (PC-3 prostate) was -5.32% (active). The growth (SK-MEL-28 melanoma) was -82.4% (active), the growth (SN12C renal) was 1.84% (active) and the growth (HS 578T breast) was -13% (active). The growth (NCI/ADR-RES ovarian) was 7.16% (active), the growth (SW-620 colon) was -72% (active) and the growth (MCF7 breast) was 10.4%. For the same molecule, the growth (HCT-116 colon) was -81.1% (active) and the growth (KM12 colon) was -12.3% (active).
`CCC1([N+](=O)[O-])COP(=O)(NCc2cccnc2)OC1` (centres undefined) showed a growth (NCI-H23 lung) of 115%, a growth (NCI-H226 lung) of 99.9% and a growth (NCI-H322M lung) of 111%. For the same molecule, the growth (HOP-62 NSCLC) was 103%, the growth (NCI-H460 lung) was 104% and the growth (786-0 renal) was 96.4%. The growth (MDA-MB-231 breast) was 111%, the growth (SF-268 CNS) was 106% and the growth (SF-539 CNS) was 106%. For the same molecule, the growth (HCT-15 colon) was 104%, the growth (U251 CNS) was 107% and the growth (PC-3 prostate) was 106%. For the same molecule, the growth (SK-MEL-28 melanoma) was 113%, the growth (SN12C renal) was 114% and the growth (HS 578T breast) was 107%. It also gave a growth (NCI/ADR-RES ovarian) of 112%, a growth (SW-620 colon) of 105% and a growth (MCF7 breast) of 115%. For the same molecule, the growth (HCT-116 colon) was 103% and the growth (KM12 colon) was 103%.
`C[C@]12CC[C@@H]3c4ccc(OC(=O)Cc5ccc(N(CCCl)CCCl)cc5)cc4CC[C@H]3[C@@H]1CC[C@@H]2OC(=O)Cc1ccc(N(CCCl)CCCl)cc1` showed a growth (NCI-H23 lung) of 119%, a growth (NCI-H226 lung) of 92.6% and a growth (NCI-H322M lung) of 100%. For the same molecule, the growth (HOP-62 NSCLC) was 110%, the growth (NCI-H460 lung) was 125% and the growth (786-0 renal) was 110%. For the same molecule, the growth (MDA-MB-231 breast) was 102%, the growth (SF-268 CNS) was 108% and the growth (SF-539 CNS) was 103%. It also gave a growth (HCT-15 colon) of 113%, a growth (U251 CNS) of 107% and a growth (PC-3 prostate) of 84.8%. The growth (SK-MEL-28 melanoma) was 117%, the growth (SN12C renal) was 92.3% and the growth (HS 578T breast) was 120%. For the same molecule, the growth (NCI/ADR-RES ovarian) was 55.9%, the growth (SW-620 colon) was 103% and the growth (MCF7 breast) was 120%. For the same molecule, the growth (HCT-116 colon) was 104% and the growth (KM12 colon) was 111%.
`CC(C)C1c2ccc(O)cc2Oc2nc(N)c(C#N)c(N)c21` (centres undefined) showed a growth (NCI-H23 lung) of 105%, a growth (NCI-H226 lung) of 93.6% and a growth (NCI-H322M lung) of 93.8%. For the same molecule, the growth (HOP-62 NSCLC) was 92.9%, the growth (NCI-H460 lung) was 107% and the growth (786-0 renal) was 96.1%. It also gave a growth (MDA-MB-231 breast) of 89.9%, a growth (SF-268 CNS) of 112% and a growth (SF-539 CNS) of 93.5%. The growth (HCT-15 colon) was 107%, the growth (U251 CNS) was 95.8% and the growth (PC-3 prostate) was 92.1%. It also gave a growth (SK-MEL-28 melanoma) of 117%, a growth (SN12C renal) of 103% and a growth (HS 578T breast) of 91.4%. It also gave a growth (NCI/ADR-RES ovarian) of 102%, a growth (SW-620 colon) of 115% and a growth (MCF7 breast) of 124%. The growth (HCT-116 colon) was 103% and the growth (KM12 colon) was 103%.
`O=CN1N=C(c2ccccc2)CC1c1sc(N(CCCl)CCCl)nc1Cl` (centres undefined) was tested, and the growth (NCI-H23 lung) was 87.5%, the growth (NCI-H226 lung) was 85.1% and the growth (NCI-H322M lung) was 82.4%. The growth (HOP-62 NSCLC) was 86.9%, the growth (NCI-H460 lung) was 106% and the growth (786-0 renal) was 104%. It also gave a growth (MDA-MB-231 breast) of 77.8%, a growth (SF-268 CNS) of 101% and a growth (SF-539 CNS) of 109%. For the same molecule, the growth (HCT-15 colon) was 92.8%, the growth (U251 CNS) was 96.5% and the growth (PC-3 prostate) was 82.5%. For the same molecule, the growth (SK-MEL-28 melanoma) was 98.7%, the growth (SN12C renal) was 96.1% and the growth (HS 578T breast) was 90.2%. The growth (NCI/ADR-RES ovarian) was 93.6%, the growth (SW-620 colon) was 105% and the growth (MCF7 breast) was 90.1%. It also gave a growth (HCT-116 colon) of 89.4% and a growth (KM12 colon) of 98.9%.
`Cc1ccc(C(=O)C2CN(C)CCC2(O)c2ccc(C)cc2)cc1` (centres undefined) gave a growth (NCI-H23 lung) of 103%, a growth (NCI-H226 lung) of 113% and a growth (NCI-H322M lung) of 113%. The growth (HOP-62 NSCLC) was 140%, the growth (NCI-H460 lung) was 111% and the growth (786-0 renal) was 113%. The growth (MDA-MB-231 breast) was 116%, the growth (SF-268 CNS) was 110% and the growth (HCT-15 colon) was 103%. It also gave a growth (U251 CNS) of 104%, a growth (PC-3 prostate) of 108% and a growth (SK-MEL-28 melanoma) of 113%. For the same molecule, the growth (SN12C renal) was 107%, the growth (HS 578T breast) was 97% and the growth (NCI/ADR-RES ovarian) was 103%. The growth (SW-620 colon) was 105%, the growth (MCF7 breast) was 98.1% and the growth (HCT-116 colon) was 107%. For the same molecule, the growth (KM12 colon) was 109%.
`CC1(C)N=C(N)N=C(N)N1c1ccc(OCCCCOc2ccc(S(=O)(=O)F)cc2)c(Cl)c1` showed a growth (NCI-H23 lung) of 20%, a growth (NCI-H226 lung) of 29.6% and a growth (NCI-H322M lung) of 23.2%. For the same molecule, the growth (HOP-62 NSCLC) was 28.3%, the growth (NCI-H460 lung) was 4.24% (active) and the growth (786-0 renal) was 20.6%. The growth (MDA-MB-231 breast) was 38.3%, the growth (SF-268 CNS) was 17.9% and the growth (SF-539 CNS) was 12.2%. The growth (HCT-15 colon) was 32.8%, the growth (U251 CNS) was 12% and the growth (PC-3 prostate) was 5.85% (active). It also gave a growth (SK-MEL-28 melanoma) of 31.3%, a growth (SN12C renal) of 17.4% and a growth (HS 578T breast) of 60.3%. The growth (NCI/ADR-RES ovarian) was 103%, the growth (SW-620 colon) was 13% and the growth (MCF7 breast) was 9.19% (active). The growth (HCT-116 colon) was 11.2% and the growth (KM12 colon) was 9.69% (active).
